Several values for one entry are separate records, joined by “and”; a condition that tells them apart may be missing. Equal values may be shown once. About 2,000 (36%) of roughly 5,500 compounds were called active. Roughly 18% stayed inconclusive and do not appear here. Rule as the data show it: active = normalized growth mostly below about 0.91 (no sharp cut-off); inconclusive = no clear call, values can overlap the other calls; inactive = mostly above about 0.92. This is one part of the list.
Assay: chemical genetic growth profiling, strain panel (AID 1159580);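 also: tested at 20 µM; growth read once vehicle control cultures reached saturation at 30 °C; 1 = growth at the plate median or of vehicle wells; lower values mean less growth of the strain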
Settings: S. cerevisiae deletion strains, growth OD

Measured: normalized growth

CCCCCCCCCc1ccc(O)cc1
active: locus YAL013W, strain DEP1, active compounds read low 0.118 | locus YAL021C, strain ccr4, active compounds read low 0.0845 | locus YAL026C, strain drs2, active compounds read low 0.0626 | locus YAL030W, strain snc1, active compounds read low 0.0571 | locus YBL061C, strain skt5, active compounds read low 0.0594 | locus YBR009C, strain hhf1, active compounds read low 0.0563 | locus YBR021W, strain FUR4, active compounds read low 0.215 | locus YBR023C, strain chs3, active compounds read low 0.0626 | locus YBR171W, strain sec66, active compounds read low 0.0781 | locus YBR229C, strain ROT2, active compounds read low 0.144 | locus YBR231C, strain swc5, active compounds read low 0.0635 | locus YBR279W, strain paf1, active compounds read low 0.066 | locus YCL011C, strain gbp2, active compounds read low 0.0546 | locus YCL016C, strain dcc1, active compounds read low 0.0648 | locus YCL029C, strain bik1, active compounds read low 0.617 | locus YCL061C, strain MRC1, active compounds read low 0.0666 | locus YCL069W, strain vba3, active compounds read low 0.0655 | locus YCR088W, strain abp1, active compounds read low 0.0637 | locus YDL005C, strain med2, active compounds read low 0.0719 | locus YDL035C, strain GPR1, active compounds read low 0.0859 | locus YDL040C, strain nat1, active compounds read low 0.0822 | locus YDL074C, strain BRE1, active compounds read low 0.0981 | locus YDL101C, strain DUN1, active compounds read low 0.1 | locus YDL134C, strain PPH21, active compounds read low 0.0971 | locus YDL192W, strain arf1, active compounds read low 0.411 | locus YDR001C, strain nth1, active compounds read low 0.0685 | locus YDR069C, strain doa4, active compounds read low 0.115 | locus YDR101C, strain arx1, active compounds read low 0.721 | locus YDR137W, strain rgp1, active compounds read low 0.101 | locus YDR150W, strain NUM1, active compounds read low 0.529 | locus YDR159W, strain sac3, active compounds read low 0.0748 | locus YDR162C, strain NBP2, active compounds read low 0.102 | locus YDR195W, strain ref2 0.0909 | locus YDR297W, strain sur2, active compounds read low 0.0579 | locus YDR318W, strain mcm21, active compounds read low 0.58 | locus YDR334W, strain swr1, active compounds read low 0.0683 | locus YDR335W, strain msn5, active compounds read low 0.06 | locus YDR388W, active compounds read low 0.678 | locus YDR392W, strain spt3, active compounds read low 0.0671 | locus YDR502C, strain sam2, active compounds read low 0.8 | locus YEL003W, strain gim4, active compounds read low 0.0581 | locus YEL037C, strain rad23, active compounds read low 0.0885 | locus YEL061C, strain CIN8 (second series), active compounds read low 0.059 | locus YEL061C, strain CIN8, active compounds read low 0.131 | locus YER015W, strain faa2, active compounds read low 0.0639 | locus YER016W, strain bim1, active compounds read low 0.0583 | locus YER110C, active compounds read low 0.603 | locus YER111C, strain swi4, active compounds read low 0.0713 | locus YER155C, strain BEM2 (second series), active compounds read low 0.504 | locus YER155C, strain BEM2, active compounds read low 0.101 | locus YER167W, strain BCK2, active compounds read low 0.117 | locus YFR010W, strain ubp6, active compounds read low 0.0798 | locus YGL078C, strain dbp3, active compounds read low 0.885 | locus YGL086W, strain mad1, active compounds read low 0.697 | locus YGL167C, strain pmr1, active compounds read low 0.0729 | locus YGL173C, strain kem1, active compounds read low 0.0956 | locus YGL227W, strain vid30, active compounds read low 0.0725 | locus YGL240W, strain doc1, active compounds read low 0.157 | locus YGL248W, strain PDE1, active compounds read low 0.181 | locus YGL253W, strain hxk2, active compounds read low 0.0662 | locus YGR078C, strain PAC10, active compounds read low 0.174 | locus YGR135W, strain pre9, active compounds read low 0.842 | locus YGR229C, strain SMI1, active compounds read low 0.0784 | locus YGR252W, strain gcn5, active compounds read low 0.518 | locus YHR013C, strain ard1, active compounds read low 0.102 | locus YHR027C, strain rpn1, active compounds read low 0.0645 | locus YHR030C, strain SLT2, active compounds read low 0.0665 and 0.09 | locus YHR079C, strain IRE1 (second series), active compounds read low 0.488 | locus YHR079C, strain IRE1, active compounds read low 0.107 | locus YHR094C, strain hxt1, active compounds read low 0.87 | locus YHR129C, strain ARP1, active compounds read low 0.173 | locus YHR142W, strain chs7, active compounds read low 0.064 | locus YHR200W, strain rpn10, active compounds read low 0.577 | locus YIL066C, strain RNR3, active compounds read low 0.116 | locus YIL073C, strain SPO22, active compounds read low 0.182 | locus YIL125W, strain kgd1, active compounds read low 0.405 | locus YIR030C, strain dcg1, active compounds read low 0.762 | locus YJL092W, strain hpr5, active compounds read low 0.0838 | locus YJL095W, strain BCK1 (second series), active compounds read low 0.0552 | locus YJL095W, strain BCK1, active compounds read low 0.0671 and 0.102 | locus YJL115W, strain asf1, active compounds read low 0.113 | locus YJL129C, strain trk1, active compounds read low 0.0774 | locus YJL134W, strain LCB3, active compounds read low 0.308 | locus YJL154C, strain vps35, active compounds read low 0.0618 | locus YJL164C, strain tpk1, active compounds read low 0.0542 | locus YJL166W, strain qcr8, active compounds read low 0.057 | locus YJL187C, strain SWE1 (second series), active compounds read low 0.193 | locus YJL187C, strain SWE1, active compounds read low 0.06 | locus YJR043C, strain POL32, active compounds read low 0.107 | locus YJR066W, strain TOR1, active compounds read low -0.000468
inactive: locus YDL185W, strain tfp1, active compounds read low 0.929 | locus YJL168C, strain set2, active compounds read low 0.992
